From PubChem BioAssay
Hits are enriched below; roughly 5% of the tested compounds scored in any of these assays.
TSHR ag – activates the human thyroid stimulating hormone receptor; P16473; HEK293-CNG-TSHR cells (CNG channel as cAMP sensor), membrane potential dye, cAMP; Potency, µM (top dose mostly 57.1 µM), for the others: top-dose activation, hits mostly activators; 73,000 tested, 0.48% active; AID 926; active = well fitted activation curve with a large enough effect in the main read-out, with a control signal flat, not every such curve was filed as active; inconclusive = small, poorly fitted or top-dose-only effect, or a change in a side signal; inactive = no such curve, though single readings can be large or run the other way; % of control where 0% means no effect;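 also: the control signal comes from parental cells without the receptor; potency is read from the fitted curve at half-maximal effect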
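cAMP rise detected as CNG-channel membrane depolarization by fluorescent dye (emission 590 nm), 30 min after compound, following 60 min dye loading containing 100 uM RO 20-1724 at room temperature. Cells: TSHR/CNG HEK 293, with parental CNG HEK 293 as control.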
USP2a inh – inhibitors of human ubiquitin-specific protease USP2a | O75604 | USP2a enzymatic assay, qHTS inhibition | Potency, µM (doses to about 38.3 µM), inactives show at the top dose activity change, negative = inhibition, actives largely listed as inhibitors | 60,000 tested, 0.1% active | AID 927; also: potency is read from the fitted curve at half-maximal effect; nearly all actives have a fitted effect of over 60% in size
Target sequence (O75604 whole entry, looked up): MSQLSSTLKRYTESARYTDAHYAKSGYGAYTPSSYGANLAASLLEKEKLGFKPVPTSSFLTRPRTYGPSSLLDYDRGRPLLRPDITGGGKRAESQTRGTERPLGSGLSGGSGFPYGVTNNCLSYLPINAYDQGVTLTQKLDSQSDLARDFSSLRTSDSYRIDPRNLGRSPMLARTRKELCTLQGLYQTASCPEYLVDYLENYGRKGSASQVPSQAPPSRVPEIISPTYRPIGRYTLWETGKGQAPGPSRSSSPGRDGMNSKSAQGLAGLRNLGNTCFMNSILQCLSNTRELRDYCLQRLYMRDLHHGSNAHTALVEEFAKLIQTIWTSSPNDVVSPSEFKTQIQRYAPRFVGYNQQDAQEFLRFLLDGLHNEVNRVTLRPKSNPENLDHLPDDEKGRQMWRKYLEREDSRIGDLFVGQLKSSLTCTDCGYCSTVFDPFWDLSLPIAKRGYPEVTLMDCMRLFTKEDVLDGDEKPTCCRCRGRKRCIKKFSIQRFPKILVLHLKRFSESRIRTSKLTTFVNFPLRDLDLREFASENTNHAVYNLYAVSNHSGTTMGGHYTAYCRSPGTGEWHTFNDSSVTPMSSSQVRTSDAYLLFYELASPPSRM
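Inhibition is measured in a cell-free coupled assay with 20 nM USP2 core, 20 nM Ub-PLA2 and 20 uM NBD C6-HPC, 2.5 h incubation. Activity normalized to NEM control.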
CRE Fsk mod – modulators of forskolin-stimulated CRE signaling in CHO cells; Potency, µM (titrated, usually from 38.2 µM), inactives show at the highest dose activity change, negative = inhibition, most hits filed as activators; CHO CRE-bla reporter (cAMP response element driving beta-lactamase), forskolin EC10, beta-lactamase ratio; 71,000 tested, 2.5% active; active = well fitted activation curve with a large enough effect in the signal ratio, with a control signal flat, not every such curve was filed as active; inconclusive = small, poorly fitted or top-dose-only effect, or effect the other way, or a change in a side signal; the % refers to the signal ratio; also: potency is read from the fitted curve at half-maximal effect; % of control where 0% means no effect
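CRE-bla CHO cells stimulated with EC10 NKH 477 (water-soluble forskolin) and compound titrations, 3 h at 37C; beta-lactamase read with CCF4 after 2 h at room temperature. Activity from 460/530 nm emission ratio, AC50 values for positive or negative modulation.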
Caspase-7 inhib – blocks human caspase-7 allosterically or competitively. P55210. recombinant caspase-7, Ac-DEVD-AFC fluorescence rate. Potency, µM (doses to about 57.5 µM), without a hit: top-dose activity change, negative = inhibition, actives largely listed as inhibitors. 75,000 tested, 0.02% active. AID 889; active = well fitted inhibition curve with a large enough effect in the main read-out, with a control signal flat, not every such curve was filed as active; inconclusive = small, poorly fitted or top-dose-only effect, or a change in a side signal; also: potency is read from the fitted curve at half-maximal effect; % of control where 0% means no effect
Casp1 inh – blocks human caspase-1 allosterically or competitively; AID 900; P29466; 75,000 tested, 0.03% active; Potency, µM (doses to about 57.5 µM), for inactives: at the highest dose activity change, negative = inhibition, most hits filed as inhibitors; Caspase-1 enzyme, Ac-WEHD-AFC fluorogenic rate;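 also: potency is read from the fitted curve at half-maximal effect; plate controls were vehicle for no effect and no substrate for full effect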
HEK293 cAMP ctrl – counter-screen for TSHR agonists: cAMP increase in parental HEK293 | parental HEK293 CNG cAMP sensor, membrane potential fluorescence | Potency, µM (series often up to 57.1 µM), for the others: top-dose activation, usual class: activators | 73,000 tested, 2.5% active | AID 938; also: potency is read from the fitted curve at half-maximal effect; % of control where 0% means no effect; nearly all actives have a fitted effect of over 55% in size
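Counterscreen for endogenous-receptor signalling: CNG-channel HEK 293 cells report cAMP rise by membrane depolarization. After 60 min dye equilibration with 100 uM RO 20-1724, compounds incubated 30 min before bottom-read fluorescence at 590 nm.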
parental cAMP – counter-screen for TSH receptor agonists: cAMP in parental HEK293 cells; activity change, negative = inhibition, % at 32.9 µM; AID 953; parental HEK293 CNG biosensor, cAMP membrane potential fluorescence; shares compounds with TSHR ag; 150 tested, under 10 active
Numbers without * were called inactive; ? = inconclusive; . = no result given; [ ] = another dose, or the depositor's remark. Unless noted, calls follow the shape of the dose curve; as a rule, active = well fitted curve in the direction sought with a large enough effect; inconclusive = small, poorly fitted or top-dose-only effect, or another doubt; inactive = no such curve, though single readings can be large; an effect the other way counts as inactive or inconclusive.

SMILES	TSHR ag	USP2a inh	CRE Fsk mod	Caspase-7 inhib	Casp1 inh	HEK293 cAMP ctrl	parental cAMP
CS(=O)(=O)N1CCN(C(=O)c2cc(-c3cccs3)nc3ccccc23)CC1	20µM*	36.4%	4.8%	-2.4%	-0.5%	-3.9%	-5.3
O=C(Oc1ccccc1)n1c(=O)oc2ccc(Cl)cc21	2.1%	.	.	-0.1%	-7.8%	-14.1%	.
CC(/C=C/C=C(C)/C=C/C(=O)O)=C\C=C\C=C(C)\C=C\C=C(C)\C=C\C(=O)O	-0.1%	.	?	-6.8%	-3.7%	31.1%	.
CCOc1cc(C(=O)N(C)c2ccccc2)cc(OCC)c1OCC	25.1µM*	-10.7%	-2.8%	0.7%	0.5%	14.6%	9.2
O=C(c1cc2nc(-c3ccc(F)cc3)cc(C(F)(F)F)n2n1)N1CCCC1	8.7%[11.4 µM]	4.2%[7.66 µM]	?	-0.6%	-1.1%	-0.3%[11.4 µM]	.
CCc1nc(N2CCOCC2)c(C#N)c2c1COC(C)(C)C2	-5.4%	8.1%	?	-5.6%	-3.9%	-9.6%	.
CCN1C(=O)[C@H]2[C@H]3[C@H](O)[C@H](O)C/C(=N/NC(=O)OCc4ccccc4)[C@@H]3CC[C@@H]2C1=O	-5.1%[11.4 µM]	.	.	-1.2%[11.5 µM]	-1.4%[11.5 µM]	-6.5%[11.4 µM]	.
Cc1cc(SCNC(=O)c2ccccc2)ncn1	3.5%	-5.2%	6.0%	-2.3%	-1.9%	17.3%	-2.7[25.6 µM]
O=C(O)[C@H]1C[C@H](C(=O)O)N1	?	9.4%	-6.2%	1.1%	-0.8%	?	.
COc1ccc(-c2coc3cc(O[C@@H]4O[C@@H](CO)[C@@H](O)[C@@H](O)[C@H]4O)cc(O)c3c2=O)cc1	-2.8%	.	10.5%	.	.	5.5%	.
Cc1ccc2nc(SCC(=O)O)nc(C)c2c1	-6.5%	-8.5%	7.0%	1.7%	0.2%	6.1%	13.0[25.6 µM]
Cc1cc(C)nc(N(C#N)CC(=O)N2CCC(C(N)=O)CC2)n1	.	-3.5%	-0.7%	0.0%	-1.8%	0.7%	-13.4
CC(C)CCNC(=O)C(c1ccco1)N(CC1CCCO1)C(=O)Cn1nnc2ccccc21 (stereo unspecified)	?	.	-2.5%	1.7%	-2.8%	?	.
Cc1occc1-c1nnc(SCC(=O)NCc2ccc3c(c2)OCO3)n1CC(C)C	15.8µM*	.	-6.4%	1.0%	-0.5%	29.2%	9.8
Cc1ccc(C(C)C)c(OCC(=O)Nc2ccc(N3CCN(S(C)(=O)=O)CC3)cc2)c1	-37.6%	11.5%	-16.5%	-1.4%	-1.8%	5.4%	-30.1[25.6 µM]
CCCOc1ccc(Br)cc1-c1cc(-c2ccc(Cl)cc2)[nH]c1-c1ccncc1	0.3%	.	.	-0.9%	3.7%	2.4%	.
Cc1ccc(N(CC(=O)NCc2ccco2)S(=O)(=O)c2ccccc2)cc1	?	4.8%	-7.7%	-3.4%	-4.5%	?	-6.8
Cc1cc2nc([C@H](C)C(=O)c3ccc(Cl)cc3)c(=O)[nH]c2cc1C	3.4%[11.4 µM]	.	4.7%[7.6 µM]	-4.1%[11.5 µM]	-5.7%[11.5 µM]	-3.3%[11.4 µM]	.
Cc1onc(-c2ccccc2)c1C(=O)N1CCCSC1=Nc1ccccc1	?	-0.1%	-7.7%	-2.2%	-1.4%	?	18.9
COC(=O)C1=C(C)NC(=O)NC1c1cn(-c2ccccc2)nc1-c1cccs1 (stereo unspecified)	25.1µM*	8.3%	27.2%	-1.5%	0.6%	12.6%	5.0
O=C(CN(c1ccc2c(c1)OCCO2)S(=O)(=O)c1ccccc1)NCc1ccco1	25.1µM*	3.0%	9.1%	0.1%	-0.9%	0.8%	7.0
CN(Cc1ccco1)C(=O)Cn1c(=O)oc2cc(S(=O)(=O)NCc3ccccc3)ccc21	25.1µM*	.	-7.3%	-1.1%	0.8%	12.2%	-3.7
O=C(C[C@@H]1C=Cc2ccccc2N1C(=O)c1ccccc1)c1ccccc1	?	.	-4.4%[7.6 µM]	-1.4%[11.5 µM]	-1.2%[11.5 µM]	?	.
C#CCN1C(C)=C(C(=O)OC)[C@@H](c2cccc([N+](=O)[O-])c2)C(C(=O)OCC)=C1C	.	-13.5%	5.9%	-2.2%	-1.7%	7.8%	.
N=c1n(CCN2CCOCC2)c2ccccc2n1CC(O)COc1ccccc1 (stereo unspecified)	?	-2.3%	-0.7%	2.8%	1.5%	?	.
